High-throughput results deposited in PubChem BioAssay by National Center for Advancing Translational Sciences (NCATS).
Hits are enriched below; roughly 1.1% of the tested compounds scored in any of these assays.
IMPase Li inh – IMPase inhibition in cells with lithium potentiation; CHO-M1 cells, IP1 TR-FRET (IP-One), carbachol + lithium; AID 1457; Potency, µM (top dose mostly 59.4 µM), usual class: inhibitors; 210,000 compounds, 0.35% hits;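 also: IP1 builds up when IMPase is blocked and the TR-FRET signal falls; nearly all actives have a fitted effect of over 50% in size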
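Concentration–response in CHO-M1 cells, lithium-potentiated; 30 min at 37C. IP1 detected by competitive TR-FRET after 10 min lysis at RT. Hill-fitted AC50.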
NPSR antagonist – blocks cAMP signaling of the human neuropeptide S receptor. Q6W5P4. CHO-NPSR cells, cAMP TR-FRET, antagonist mode. Potency, µM (series often up to 38.3 µM), hits mostly inhibitors. 220,000 compounds, 1% hits; also: nearly all actives have a fitted effect of over 50% in size
Target sequence (Q6W5P4 whole entry, looked up): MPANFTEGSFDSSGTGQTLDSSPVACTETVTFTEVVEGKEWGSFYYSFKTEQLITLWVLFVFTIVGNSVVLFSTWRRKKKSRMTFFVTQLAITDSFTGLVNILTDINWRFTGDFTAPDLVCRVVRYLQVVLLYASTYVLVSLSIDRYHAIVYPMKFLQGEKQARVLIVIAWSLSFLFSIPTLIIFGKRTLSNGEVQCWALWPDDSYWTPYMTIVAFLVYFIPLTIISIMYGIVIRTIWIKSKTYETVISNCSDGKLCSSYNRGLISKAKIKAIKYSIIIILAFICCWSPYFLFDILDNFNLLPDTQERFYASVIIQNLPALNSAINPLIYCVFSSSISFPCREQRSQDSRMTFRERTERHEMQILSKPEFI
KinaseGlo FLuc – counter-screen: inhibitors of Kinase-Glo firefly luciferase | Potency, µM (top dose mostly 38.3 µM), most hits filed as inhibitors | Kinase-Glo luciferase, ATP luminescence, 8 min | AID 1379 | 200,000 compounds, 0.28% hits; also: nearly all actives have a fitted effect of over 60% in size
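Compound is pinned into ATP-containing buffer (10 uM ATP, imidazole pH 7.2, 7 mM MgCl2). Kinase-Glo luciferase reagent is then added. Light output is recorded following an 8-min room-temperature incubation.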
ERK EGF block – blocks ERK signaling stimulated by EGF. 130,000 compounds, 0.41% hits. Potency, µM (top dose mostly 11.5 µM), usual class: inhibitors. HEK293-V1b, EGF-stimulated phospho-ERK AlphaScreen. AID 1454; also: nearly all actives have a fitted effect of over 55% in size
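HEK293 cells stably expressing V1b receptor, serum-reduced (1% FBS) overnight, got compound for 30 min at 37C, then 25 nM EGF for 5 min. Lysate phospho-ERK read by AlphaScreen SureFire; AC50 from Hill fits.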
A number is an active result; 0 = inactive; ? = inconclusive; - = no result shown; [ ] = another dose, or the depositor's remark. Calls follow the shape of the dose curve; as a rule, active = well fitted curve in the direction sought with a large enough effect; inconclusive = small, poorly fitted or top-dose-only effect, or another doubt; inactive = no such curve, though single readings can be large; an effect the other way counts as inactive or inconclusive.

SMILES | IMPase Li inh | NPSR antagonist | KinaseGlo FLuc | ERK EGF block
Cc1ccccc1NC(=O)C1CCN(c2cc(-c3ccccc3)nc3ncnn23)CC1 | 8.9µM | 0 | 0 | 0
CCCCCCCCCCC(C)(C)C(=O)Nc1c(OC)cc(OC)cc1OC | 0 | - | 0 | 0
NS(=O)(=O)c1cc(C(=O)O)c(O)c2ccccc12 | 0 | - | 0[7.66 µM] | -
Nc1c(O)ccc2c1C(=O)c1ccccc1C2=O | 0 | 10µM | 0 | 28µM
COC(=O)N1CC=CC1(C)C(=O)NCc1ccc(C)o1 (centres undefined) | 0 | - | 0 | 0
Cc1cc(C(=O)N/N=C/c2cc(Cl)cc([N+](=O)[O-])c2O)c2ccccc2n1 | 0 | 0 | 0 | 0
COc1ccc(-c2nc3c(c4c2C[C@H](c2ccccc2)OC4)CN(C(=O)NCCc2c[nH]c4ccccc24)CC3)c(C)c1 | 0 | - | 0[7.66 µM] | -
COc1cc(/C=C/c2sc3ccccc3[n+]2CCCS(=O)(=O)[O-])ccc1O | 0 | 0 | 8.9µM | 0
CC1=C(C)/C(=N\OS(=O)(=O)c2ccc(C)cc2)C=CC1=O | 0 | ? | 0 | ?
O=C1C=CC(=O)c2c1ccc1c2ccc2ccccc21 | 0 | - | 0 | 0
O=C(/C=C/c1ccco1)N1CCc2ccccc21 | 0 | 0 | 10µM | 0
CN1CCN(c2ncc3nc(-c4cccc(C#N)c4)c(=O)n(C)c3n2)CC1 | 0 | - | - | -
O=c1oc2cc(O)ccc2c2ccccc12 | 13µM | 5µM | 0 | -
COc1cccc2c1C(=O)c1c(O)c3c(c(O)c1C2=O)C[C@@](O)(C(=O)CO)C[C@@H]3O[C@@H]1C[C@H](N)[C@H](O)[C@H](C)O1 | 0 | - | 0 | ?
CC(C)n1nnc2cc(C(=O)O)ccc21 | 0 | - | 0 | -
Oc1c(N=Nc2ccccn2)ccc2ccccc12 | 0 | ? | 11µM | -
CSc1nc2cc(Oc3cccc(Cl)c3Cl)c(Cl)cc2[nH]1 | - | 13µM | - | 0
OCCSCc1ccccc1 | 0 | - | 0[7.66 µM] | -
COc1ccc2cc(C(=O)NCc3ccco3)c(=O)oc2c1 | 0 | 0 | 0 | -
O=C(Nc1ccc2c(c1)OCCO2)c1ccccn1 | 0 | 0 | 13µM | 0
O=C(NNc1c2ccccc2nc2ccccc12)C(O)c1ccccc1 (centres undefined) | - | 10µM | - | 0
C=C(C)CN(CC)c1nc(N)c2c(N)nc3c(c2c1C#N)CC(=O)N3C12CC3CC(CC(C3)C1)C2 | 0 | 5µM | 0 | -
CC(C)c1cc(=O)oc2c3c4c(cc12)CCCN4CCC3 | 0 | 0 | 0 | 0
CCOC(=O)c1c(-c2ccc(C)cc2)csc1NC(=O)C1CC=CCC1C(=O)O (centres undefined) | 0 | 0 | 0 | -
CCCCC(C=O)NC(=O)C(CC(C)C)NC(=O)OCc1ccccc1 (centres undefined) | 0 | - | 0 | 0
SMILES | IMPase Li inh | NPSR antagonist | KinaseGlo FLuc | ERK EGF block
CCCc1nc2ccccc2c(C(=O)OCC(=O)Nc2ccc(S(=O)(=O)N3CCOCC3)cc2)c1CC | 0 | 10µM | 0 | -
Cc1ccc(C)c(NC(=O)NCc2ccc(Cl)cc2)c1 | 0 | - | 0[7.66 µM] | -
Cc1ccc(C(=O)Nc2ncc3c(Cl)cccc3n2)cc1 | 0 | 0 | 11µM | -
O=C(CCn1c(=O)[nH]c2ccsc2c1=O)Nc1ccc(F)c(F)c1 | 10µM | 0 | 0 | -
CCCc1nc2ccccc2c(C(=O)OCC(=O)Nc2cccc(S(=O)(=O)N3CCOCC3)c2)c1CC | 0 | 0 | 0 | -
CCc1ccc2[nH]c(=O)c(CN(Cc3ccco3)S(=O)(=O)c3ccc4c(c3)OCCO4)cc2c1 | 11µM | 0 | 0 | -
COc1cccc(-n2nnnc2S(C)(=O)=O)c1 | 0 | 10µM | 0 | -
COc1ccc(CCN2C(=O)C(O)=C(C(=O)c3ccco3)C2c2cccs2)cc1OC (centres undefined) | 6.31µM | 0 | 0 | -
COc1ccc(-n2c(=O)c(-c3ccc(Cl)cc3)nc3cnc(N(C)C)nc32)cc1 | 2.8µM | - | - | -
CCOC(=O)C1CCN(C(=O)Nc2ccc3nc(-c4ccco4)c(-c4ccco4)nc3c2)CC1 | 0 | 0 | 0 | -
N#Cc1c(N)[nH]c(=S)c(C#N)c1-c1ccccc1 | 12.6µM | 0 | 0 | -
CCOc1cccc(-c2cc(C(=O)N/N=C/c3cccc(OC)c3O)[nH]n2)c1 | - | - | 0 | -
CCOc1ccc2cc(C#N)c(SCC(=O)NC(C)CC)nc2c1 (centres undefined) | 3.5µM | 6.3µM | 0 | -
O=C1C(=C2SCCCS2)CC/C1=C\c1ccc(F)cc1 | 0 | 0 | 11µM | -
CC(C)c1ccc(S(=O)(=O)/N=C2/C=C(Sc3ncn[nH]3)C(=O)c3ccccc32)cc1 | 0 | 10µM | 0 | 0
O=C1C2C3C=CC(CO)(O3)C2C(=O)N1c1ccccc1-c1ccccc1 (centres undefined) | 0 | 6.3µM | 0 | -
CCNC(=S)NNC(=O)c1cc(-c2cccc(C)c2)nc2ccccc12 | 0 | 0 | 13µM | -
COc1ccc(-n2c(-c3ccc(Cl)cc3)c[n+]3c2CCc2ccccc2-3)cc1 | 0 | 0 | 0 | 0
N#Cc1ccc(CN2CCC3(CC2)CCN(C(=O)c2cc(C(F)(F)F)cc(C(F)(F)F)c2)CC3)cc1 | 0 | - | 0 | 0
Cc1ccc(-n2[nH]c(C)c(/C=N/Nc3ccc([N+](=O)[O-])cc3[N+](=O)[O-])c2=O)cc1C | 0 | 0 | ? | 16µM
COc1ccc(-c2cnc(-c3cccnc3)o2)cc1 | 0 | - | 0 | 0
O=C(Nc1ccc(NC(=O)c2ccccn2)cc1)C(=O)Nc1ccc2c(c1)OCCO2 | 0 | 0 | 0 | 0
CCOC(=O)c1sc(NC(=O)c2cccs2)cc1C | 0 | 0 | ? | -
Cc1sc2ncnc(Nc3ccc(O)cc3)c2c1C | - | 0 | - | 28µM
O=[N+]([O-])c1ccc(Nc2c3ccccc3nc3ccccc23)cc1 | 0 | 6.3µM | 0 | ?
SMILES | IMPase Li inh | NPSR antagonist | KinaseGlo FLuc | ERK EGF block
Cc1ccc(S(=O)(=O)N(Cc2cc3cc4c(cc3[nH]c2=O)OCCO4)CC2CCCO2)cc1 (centres undefined) | 7.1µM | ? | 0 | -
COc1ccc(C(=O)O/N=C(\C)c2nccs2)cc1 | 0 | 0 | 13µM | 0
COc1c(C)cccc1C(=O)NC(=S)Nc1cccc2nsnc12 | 0 | 7.94µM | 0 | 0
O=c1cc(-c2ccc(O)c(O)c2)oc2ccccc12 | 0 | - | 0 | 0
Cc1ccc2nc(-c3cccc(N)c3)[nH]c2c1 | 0 | 0 | 10µM | 0
O=C(C1=C(O)C(=O)N(c2ncccn2)C1c1ccc(Cl)c(Cl)c1)c1ccco1 (centres undefined) | ? | 0 | 0 | -
S=c1nc[nH]c2c1sc1nc(N3CCOCC3)c3c(c12)CCCC3 | 11.2µM | 0 | 0 | 0
Nc1ccc(-c2nc3ccccc3[nH]2)cc1 | 0 | 0 | ? | -
O=S(=O)(O)c1ccccc1 | 0 | - | - | -
